An excerpt weighted towards active compounds, which were near 1.8% of everything screened.
PKD1 kinase inh: blocks activity of human protein kinase D1 | PKD1 kinase fluorescence polarization assay | inhibition, % (test concentration not listed) | hit rate 0.056% among 200,000 | AID 797 | Q15139
VLA-4 inh: inhibition in a human VLA-4 binding assay; hit rate 0.2% among 330,000; P13612; VLA-4 expressing cells, ligand binding flow cytometry; AID 2557; inhibition, % (about 7 µM as worked out from the volumes in the protocol)
Target sequence (P13612 whole entry, looked up): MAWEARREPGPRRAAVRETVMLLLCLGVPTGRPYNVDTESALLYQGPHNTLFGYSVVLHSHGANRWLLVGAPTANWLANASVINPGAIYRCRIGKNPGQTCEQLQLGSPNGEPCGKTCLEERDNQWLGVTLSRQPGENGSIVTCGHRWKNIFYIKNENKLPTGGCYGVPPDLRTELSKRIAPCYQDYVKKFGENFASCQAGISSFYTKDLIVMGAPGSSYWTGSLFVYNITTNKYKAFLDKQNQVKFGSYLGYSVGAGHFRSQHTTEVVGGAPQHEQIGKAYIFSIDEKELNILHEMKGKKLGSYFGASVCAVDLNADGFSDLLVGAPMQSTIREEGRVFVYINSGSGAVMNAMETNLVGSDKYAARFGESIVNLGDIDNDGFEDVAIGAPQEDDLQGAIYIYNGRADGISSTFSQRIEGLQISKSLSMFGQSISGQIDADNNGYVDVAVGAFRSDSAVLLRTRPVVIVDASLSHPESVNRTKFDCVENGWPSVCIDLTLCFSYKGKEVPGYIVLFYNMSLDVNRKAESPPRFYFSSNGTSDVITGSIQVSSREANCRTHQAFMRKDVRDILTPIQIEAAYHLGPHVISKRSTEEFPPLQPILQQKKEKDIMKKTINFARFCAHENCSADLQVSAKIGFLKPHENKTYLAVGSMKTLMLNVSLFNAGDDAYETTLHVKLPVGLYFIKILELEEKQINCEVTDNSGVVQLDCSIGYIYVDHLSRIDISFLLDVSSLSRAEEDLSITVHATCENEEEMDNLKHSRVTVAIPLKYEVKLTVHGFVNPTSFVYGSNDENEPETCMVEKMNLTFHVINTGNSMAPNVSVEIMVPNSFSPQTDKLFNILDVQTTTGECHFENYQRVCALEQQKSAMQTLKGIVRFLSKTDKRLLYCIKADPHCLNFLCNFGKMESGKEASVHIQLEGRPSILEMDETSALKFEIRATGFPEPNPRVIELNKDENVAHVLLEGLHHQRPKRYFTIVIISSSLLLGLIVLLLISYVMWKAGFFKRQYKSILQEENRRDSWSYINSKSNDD
GRK2 aptamer HTS: human GRK2 inhibition via aptamer displacement; P25098; hit rate 0.59% among 330,000; bead flow cytometry, FAM-aptamer displacement from GRK2; inhibition of aptamer binding, % at 10 µM;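 active = inhibition of aptamer binding above 40%, roughly 3 SD of noise, on plates passing a quality check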;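 also: median bead fluorescence of bound FAM aptamer so fluorescent compounds give negative values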
Pemphigus Ab inh: blocks pemphigus antibody binding to human desmoglein-3; P32926; DSG3-coupled beads, scFv-anti-DSG3-GFP binding, flow cytometry; stronger effect = lower value; binding (percent of control), % at 10 µM; hit rate 0.48% among 310,000; AID 588358;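 active = binding more than 3 SD below its plate's average and above zero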
HDAC3 inh: blocks human histone deacetylase 3; O15379; recombinant HDAC3, fluorogenic peptide/trypsin coupled, fluorescence; inhibition, % at 8.3 µM; hit rate 0.15% among 320,000; AID 2718; in the data active = inhibition above about 26%, passing the limit was not always enough
LANA-H2B inh: blocks KSHV LANA binding to histone H2A/H2B; inhibition, % (no concentration beside the values); hit rate 0.6% among 320,000; AID 2629; cell-free LANA-H2A/H2B peptide, fluorescence polarization; in the data active = inhibition mostly above about 10%, no sharp cut-off; inactive = mostly below about 6.7%
GRK2 CP1: confirmation of human GRK2 inhibitors displacing RNA aptamer; shares compounds with GRK2 aptamer HTS; bead-bound GRK2, FAM-aptamer displacement, flow cytometry; aptamer displacement, % at 10 µM; hit rate 4% among 2,000;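 active = aptamer displacement above 40%, near three times the noise of non-fluorescent compounds, on plates passing quality checks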;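 also: negative values mostly reflect intrinsic compound fluorescence rather than true enhancement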
Aptamer quench: fluorescent aptamer quenching in GRK2 counter-screen dose response; shares compounds with GRK2 aptamer HTS; 110 tested, under 10 active; fluorescence change (kMESF span), kMESF (concentration not given with the values); Fluorescent RNA aptamer beads, flow cytometry; stronger effect = higher value;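 active = compounds whose bead fluorescence drops by more than 37 kMESF across the dose range, marking them as dye quenchers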
FAM quench CP1: counter-screen for GRK2 aptamer inhibitors: fluorescent aptamer quenchers. shares compounds with GRK2 aptamer HTS. Carboxyfluorescein RNA aptamer on beads, flow cytometry quenching; stronger effect = lower value. 2,000 tested, under 10 active. fluorescence response (% of DMSO), % at 10 µM;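 active = compounds that quench the bead-bound fluorescent RNA probe, cutting fluorescence to under half of the solvent control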;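 also: counterscreen run without GRK2 so only probe quenching by compound is measured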
* hit, by the source's call; . = no result shown. Rule as the data show it, unless noted: active = inhibition above about 50%; inactive = the rest.

SMILES | PKD1 kinase inh | VLA-4 inh | GRK2 aptamer HTS | Pemphigus Ab inh | HDAC3 inh | LANA-H2B inh | GRK2 CP1 | FAM quench CP1 | others
CC(=O)OCC[N+](C)(C)C | -2 | 3 | 3 | 122 | 5 | -3 | . | .
CC(=NCCc1ccccc1)c1c(O)n(C)c(=O)n(C)c1=O | . | 18 | 0 | . | -1 | 0 | . | .
CCOc1ccc(-n2c(O)c(C=Nc3ccc(N(CC)CC)cc3)c(=O)[nH]c2=O)cc1 | 2 | -22 | 3 | 117 | -5 | 2 | . | .
COc1cc2c(c(OC)c1OC)-c1ccc(SC)c(=O)cc1C(N)CC2 (stereo not drawn) | . | . | . | 120 | . | . | . | .
CCC1(NS(=O)(=O)c2ccc(N)cc2)C(=O)N(C)C(=O)N(C)C1=O | . | . | . | 92 | . | . | . | .
C[N+](C)(C)CCOC(=O)CBr | . | -3 | 14 | 99 | 2 | 4 | 0 | 104
CC[n+]1c(/C=C/N(C)c2ccccc2)sc2ccc(Cl)cc21 | 1 | -419 | 92* | 89 | 1 | 0 | 41* | 108 | Aptamer quench=26
COc1ccccc1-n1c(O)c(C=NCc2ccc3c(c2)OCO3)c(=O)[nH]c1=O | 0 | 4 | 1 | 103 | 13 | 1 | . | .
COC(=O)c1ccc(NC(=O)NC(=O)Oc2ccccc2)cc1 | . | 39 | 81* | 97 | -1 | -12 | -1 | 98
O=C1NC(=O)N(c2ccc3c(c2)OCO3)C(=O)/C1=C\c1ccc(-c2ccccc2C(=O)O)o1 | . | 5 | 60* | 96 | 3 | 1 | 47* | 96 | Aptamer quench=4.3
CC(C)N1C(=O)/C(=C/C=C/c2ccco2)C(=O)N(Cc2ccco2)C1=O | 2 | 12 | 16 | 96 | 14 | -2 | 11 | 103
CCN1/C(=C\C=C\C2=[N+](CC)c3ccccc3C2(C)C)C(C)(C)c2ccccc21 | 5 | . | 70* | . | 5 | -215 | 24 | 100
O=C(Nc1ccccc1)Oc1ccccc1 | -4 | 11 | 3 | 102 | 1 | -4 | . | .
NC(=O)C1CCN(/C=C2\C(=O)NC(=O)N(Cc3ccco3)C2=O)CC1 | . | 6 | 47* | 93 | -7 | -6 | 20 | 99
Cc1ncoc1C(=O)NCC1=C(c2ccc(S(C)(=O)=O)cc2)C[C@@H]2CC[C@H]1N2Cc1ccco1 | . | . | . | 111 | . | . | . | .
CCC(=Nc1ccc2c(c1)CCC2)c1c(O)n(C2CCCCC2)c(=O)[nH]c1=O | 6 | 0 | 100* | 103 | 2 | -3 | 1 | 108
O=C(O)c1cccc2c1NC(C(=O)O)C1CC(Sc3ccccc3[N+](=O)[O-])C(Cl)C21 (stereo not drawn) | 7 | 13 | 60* | 73* | 4 | . | 41* | 104 | Aptamer quench=8.5
CC(C)[C@@]1(NC(=O)[C@@H]2C=C3c4cccc5[nH]cc(c45)C[C@H]3N(C)C2)O[C@@]2(O)[C@@H]3CCCN3C(=O)[C@H](Cc3ccccc3)N2C1=O | 5 | . | . | . | . | . | . | .
O=c1[nH]c(=O)n(Cc2ccco2)c(O)c1C=NCc1ccc2c(c1)OCO2 | -5 | -4 | 0 | 100 | 12 | -1 | 1 | 102
CN1CCN(C(=O)COc2ccc(S(=O)(=O)N(C)Cc3ccccc3)cc2)CC1 | -1 | 1 | 54* | 101 | 4 | -1 | -22 | 151
c1ccc(CN2Cc3ccccc3-n3nncc3C2)nc1 | . | . | . | 109 | . | . | . | .
Cc1cc(=O)oc2c(C)c(OCC(=O)N3CCN(Cc4ccccc4)CC3)ccc12 | . | 10 | 0 | 103 | 1 | 2 | 4 | 102
CCCCn1c(O)c(C=NCc2ccc3c(c2)OCO3)c(=O)[nH]c1=O | . | -1 | 94* | 102 | 5 | -4 | -1 | 96
CN1CCN(c2ccc(C(N)=O)cc2N)CC1 | -2 | 13 | 43* | 91 | -16 | 1 | -2 | 102
CCN(CC)c1ccc(N=Cc2c(O)n(-c3ccccc3C)c(=O)[nH]c2=O)cc1 | -8 | -59 | 27 | 105 | 1 | 0 | 0 | 107
Cc1ccccc1-n1c(O)c(C=Nc2ccc3c(c2)OCO3)c(=O)[nH]c1=O | 16 | 2 | 0 | 102 | 6 | -1 | . | .
COC(=O)C1=C(c2cccc(C#N)c2)C[C@@H]2CC[C@H]1N2C(=O)N1CCCCC1 | . | -13 | 4 | 100 | 6 | -3 | . | .
FC(F)(F)c1cccc(NC2=NCCS2)c1 | . | . | . | 108 | . | . | . | .

Screens: PubChem BioAssay, several laboratories
